Source: PubChem BioAssay
AGP1-GFP MLPCN – modulators of AGP1-GFP expression in yeast TOR pathway, primary screen, cell-based, multiplex flow cytometry, S. cerevisiae, MLPCN library; 3 h; GFP as percent of DMSO wells; GFP response vs DMSO, % at 10 µM; 320,000 compounds, 0.02% hits; AID 2066, 2009;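 active = GFP response relative to DMSO above a set limit, near screen average plus 3 SD, cut at about 150% in these data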;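 also: median GFP channel fluorescence of the gated AGP1 strain per well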
MEP2 TOR yeast – modulators of MEP2-GFP levels in yeast, primary screen, S. cerevisiae, multiplex flow cytometry, MLPCN library. GFP response vs DMSO, % at 10 µM. S. cerevisiae MEP2-GFP strain, 3 h; 100% = DMSO control level. 330,000 compounds, 0.51% hits. AID 2016, 2009;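 active = GFP response versus DMSO above a set limit, roughly screen mean plus 3 SD, cut at about 180% in these data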;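 also: median GFP fluorescence of the barcode-gated MEP2-GFP cells per well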
RPL19A TOR yeast – RPL19A-GFP expression modulators in yeast, primary screen, cell-based, S. cerevisiae, multiplex flow cytometry, MLPCN; percent response vs DMSO, % at 10 µM; S. cerevisiae RPL19A-GFP strain, 3 h; hits give low values; 330,000 compounds, 0.3% hits;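 active = percent response vs DMSO below 50%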;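 also: median channel GFP fluorescence of the barcoded RPL19A-GFP strain; lower means less RPL19A-GFP as with rapamycin TOR inhibition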
LAP4-GFP MLPCN – modulators of LAP4-GFP expression in yeast, primary screen, S. cerevisiae, multiplex flow cytometry, MLPCN library; 320,000 compounds, 0.34% hits; GFP response vs DMSO, % at 10 µM; 3 h; median GFP as percent of DMSO wells;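 active = GFP response vs DMSO above a set limit, about the screen mean plus 3 SD, cut at about 150% in these data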
CIT2 TOR yeast – modulators of CIT2-GFP expression in yeast, primary screen, S. cerevisiae, GFP fusion, multiplex flow cytometry, MLPCN library. S. cerevisiae CIT2-GFP strain, 3 h; 100 means same as DMSO wells. GFP response vs DMSO, % at 10 µM. 320,000 compounds, 0.065% hits. AID 2029, 2009;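 active = GFP response relative to DMSO above a set limit, near the screen mean plus 3 SD, cut at about 150% in these data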;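 also: ratio of well median GFP fluorescence to mean of DMSO wells on the plate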
LAP4 cherry2 – LAP4-GFP expression modulators in yeast, confirmation, cell-based, second cherry pick, flow cytometry | GFP response vs DMSO, % at 10 µM | 590 compounds, 20% hits | S. cerevisiae LAP4-GFP strain, 3 h | shares compounds with LAP4-GFP MLPCN;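 active = GFP signal as percent of the solvent control above about 150%, meaning raised reporter expression, limit read from the data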
MEP2 cherry2 – modulators of MEP2-GFP levels in yeast, confirmation, S. cerevisiae, flow cytometry GFP, second cherry picks | S. cerevisiae MEP2-GFP strain, 3 h | 590 compounds, 10% hits | GFP response vs DMSO, % at 10 µM | shares compounds with LAP4-GFP MLPCN;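 active = GFP signal above 150% of the solvent control wells, that is a rise of more than half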;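 also: median channel GFP fluorescence of all gated yeast cells per well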
RPL19A-GFP pick2 – RPL19A-GFP modulators in TOR pathway yeast, confirmation, cell-based, S. cerevisiae, flow cytometry, second cherry pick; shares compounds with LAP4-GFP MLPCN; S. cerevisiae RPL19A-GFP strain, 3 h; hits give low values; 100% means same as DMSO wells; GFP response vs DMSO, % at 10 µM; 590 compounds, 3% hits; AID 2623, 2010;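 active = under 65% GFP response relative to DMSO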;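 also: median GFP channel fluorescence per well over the all cells gate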
CIT2-GFP pick2 – modulators of CIT2-GFP expression in yeast, confirmation, flow cytometry, second cherry pick, single plex. shares compounds with LAP4-GFP MLPCN. S. cerevisiae CIT2-GFP strain, 3 h; DMSO control wells read 100%. GFP response vs DMSO, % at 10 µM. 590 compounds, 8% hits. AID 2624, 2010;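 active = GFP response vs DMSO above about 150%, limit read from the data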;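 also: median green fluorescence per well over all gated yeast cells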
AGP1 GFP CP2 – AGP1-GFP expression modulators, hit retest, confirmation, cell-based, flow cytometry, S. cerevisiae, cherry pick set 2; shares compounds with LAP4-GFP MLPCN; S. cerevisiae AGP1-GFP strain, 3 h; percent response vs DMSO, % at 10 µM; 590 tested, under 10 active;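 active = over 150 percent of DMSO response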;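 also: median GFP channel fluorescence over all cells without mother daughter split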
s288c autofluor – compound autofluorescence in yeast s288c, dose response, artefact control for yeast TOR pathway GFP screen, s288c strain. shares compounds with LAP4-GFP MLPCN. S. cerevisiae s288c, 520 nm autofluorescence, flow cytometry, 3 h; hits give high values; zero means same as solvent-only cells. fluorescence change (kMESF span) at 33 µM. 610 tested, under 10 active. AID 2757, 2010;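 active = fluorescence span over the dose series, or activity score, above about 33, limit read from the data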
Of the large screens only hits and unclear results are named; the others gave an inactive call (follow-up assays come after a bar, where shown). Only some compounds are listed: those with a hit (about 0.93% of all), similar ones and a draw of the others.

COc1cccc(C(=O)Nc2nnc(-c3ccc(Cl)cc3)o2)c1	LAP4-GFP MLPCN 155 | LAP4 cherry2 209 | MEP2 cherry2 inactive | RPL19A-GFP pick2 inactive | CIT2-GFP pick2 inactive | AGP1 GFP CP2 inactive | s288c autofluor inactive
CCC(=O)NC(c1ccccc1OC)c1ccc2cccnc2c1O (stereo not given)	none
O=C1ON=C(c2ccc(Cl)cc2)/C1=C/c1ccc(O)cc1	LAP4-GFP MLPCN 161 | s288c autofluor inactive
O=c1c2c([N+](=O)[O-])cc([N+](=O)[O-])cc2sn1-c1ccc(Br)cc1	RPL19A TOR yeast 32 | LAP4 cherry2 inactive | MEP2 cherry2 inactive | RPL19A-GFP pick2 inactive | CIT2-GFP pick2 inactive | AGP1 GFP CP2 inactive
CC1=CN2C(=N)/C(=C/c3ccc([N+](=O)[O-])o3)C(=O)N=C2S1	MEP2 TOR yeast active, LAP4-GFP MLPCN 863 | LAP4 cherry2 active | MEP2 cherry2 active | RPL19A-GFP pick2 inactive | CIT2-GFP pick2 active | AGP1 GFP CP2 243
COc1cc(/C=C2/C(=O)ON=C2c2ccccc2)ccc1O	LAP4-GFP MLPCN 173 | s288c autofluor inactive
O=C(Nc1ccccc1)c1cc2ccccc2o1	none
Cc1cc(-c2csc(NC(=O)c3ccc(=O)[nH]c3)n2)c(C)n1Cc1ccco1	LAP4-GFP MLPCN 152 | LAP4 cherry2 inactive | MEP2 cherry2 inactive | RPL19A-GFP pick2 inactive | CIT2-GFP pick2 inactive | AGP1 GFP CP2 inactive
COc1ccc(CNC(=O)CNC(=O)CNS(=O)(=O)c2ccc(C)c(C)c2)cc1	none
Cn1c(SCC(=O)NCc2ccccc2)ncc(C(=O)Nc2ccccc2)c1=O	none
Cc1ccc(NC(=O)Nc2cc(C)on2)cc1	none
Cc1ccc2[nH]cc(C(=O)CN3CCN(C)CC3)c2c1	none
Cc1ccc(C2=NN(S(C)(=O)=O)C(c3cccs3)C2)cc1 (stereo not given)	none
Cc1ccc(C(NC(=O)C(C)C)c2cc([N+](=O)[O-])c3cccnc3c2O)cc1 (stereo not given)	none
COc1cccc(NC(=O)CS(=O)(=O)Cc2nc(-c3ccc(C)cc3)oc2C)c1	none
O=C1c2ccccc2C(=O)N1OS(=O)(=O)c1ccc(F)cc1	LAP4-GFP MLPCN 157 | s288c autofluor inactive
COc1cccc(/C=N/Nc2ccc([N+](=O)[O-])cn2)c1O	LAP4-GFP MLPCN 156 | LAP4 cherry2 161 | MEP2 cherry2 inactive | RPL19A-GFP pick2 inactive | CIT2-GFP pick2 inactive | AGP1 GFP CP2 inactive | s288c autofluor inactive
Cc1c(Br)c(=O)oc2c(Br)c(O)c(O)cc12	none | LAP4 cherry2 inactive | MEP2 cherry2 inactive | RPL19A-GFP pick2 inactive | CIT2-GFP pick2 inactive | AGP1 GFP CP2 inactive | s288c autofluor inactive
